Compounds with a hit are over-represented: about 3% of the library has one in this group of screens.
PAX8 inh HTS – inhibitors of PAX8-driven TPO luciferase reporter, primary screen, RMG-I cells, single concentration | SteadyGlo, 24 h | inhibition, % at 12.6 µM | actives 1.2% (n = 360,000);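 active = mean replicate inhibition at least 60% with every replicate also reaching 60%; inconclusive = only one of the two criteria is met; inactive = mean below 60% and not all replicates reaching 60%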;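 note: luciferase light reporting Pax8 driven TPO promoter activity; plate controls were median of neutral control wells for no effect and mitoxantrone controls for full effect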
Shn3 3UTR inh – reduction of Shn3 3'UTR firefly luciferase signal, primary screen, Schnurri-3 inhibitor project, cell-based, Clone20 osteoblasts, set 2; Clone20 osteoblast Shn3 3'UTR firefly luciferase, 24 h; inhibition, % at 12.5 µM; actives 0.52% (n = 360,000); AID 588674, 2011;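 active = mean inhibition of at least 75% with every replicate also reaching 75%; inconclusive = mean inhibition at least 75% but some replicate below; inactive = mean inhibition below 75%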;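 note: 0% = median of neutral control wells and 100% = pilot-screen positive control compound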
EWS-Fli block – EWS/Fli-driven NR0B1 reporter inhibitors, primary screen, A673 cells, NR0B1 luciferase, luminescence, MLPCN library | viability-normalised | inhibition, % at 12.6 µM | actives 0.67% (n = 350,000) | AID 651661, 2012;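 active = mean inhibition of at least 50% after viability correction, with every replicate also passing that limit; inconclusive = mean reaches 50% but only one of two replicates passes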;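 note: firefly luciferase signal divided by Alamar Blue viability fluorescence both relative to DMSO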
ABHD5 PLIN5 PPI – ABHD5-PLIN5 interaction inhibitors, primary screen, cell lysate, split luciferase complementation, luminescence | Split G. princeps luciferase complementation, 4 h | inhibition, % at 4 µM | actives 0.78% (n = 360,000);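 active = inhibition above the mean inhibition across every tested compound plus 3 SD, cut at about 22% in these data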;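 note: 0% = DMSO only wells and the 100% control is not disclosed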
Target sequence (Q00G26 whole entry, looked up): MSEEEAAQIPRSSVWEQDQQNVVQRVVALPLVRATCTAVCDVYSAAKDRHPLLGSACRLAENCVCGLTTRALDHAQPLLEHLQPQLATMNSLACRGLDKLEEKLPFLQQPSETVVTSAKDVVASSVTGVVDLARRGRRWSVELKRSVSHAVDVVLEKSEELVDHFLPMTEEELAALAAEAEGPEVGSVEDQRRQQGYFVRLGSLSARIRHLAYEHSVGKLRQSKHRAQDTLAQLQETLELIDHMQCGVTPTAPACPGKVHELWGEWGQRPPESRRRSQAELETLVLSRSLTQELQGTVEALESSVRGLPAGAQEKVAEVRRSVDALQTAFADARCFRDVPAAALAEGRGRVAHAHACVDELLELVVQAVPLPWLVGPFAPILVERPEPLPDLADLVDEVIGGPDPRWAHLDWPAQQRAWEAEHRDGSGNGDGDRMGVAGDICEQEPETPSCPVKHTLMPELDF
Target sequence (Q8WTS1 whole entry, looked up): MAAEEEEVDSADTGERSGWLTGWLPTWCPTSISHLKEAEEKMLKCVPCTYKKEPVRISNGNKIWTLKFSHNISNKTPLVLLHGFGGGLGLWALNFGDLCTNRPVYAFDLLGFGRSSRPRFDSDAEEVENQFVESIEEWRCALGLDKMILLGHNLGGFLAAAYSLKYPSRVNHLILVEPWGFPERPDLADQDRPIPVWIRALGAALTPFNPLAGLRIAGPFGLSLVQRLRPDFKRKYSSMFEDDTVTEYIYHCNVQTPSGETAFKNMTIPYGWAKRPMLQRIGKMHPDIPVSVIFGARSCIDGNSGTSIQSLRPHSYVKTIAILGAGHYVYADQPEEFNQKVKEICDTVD
Peg3 promoter – Peg3 promoter-driven luciferase inhibitors, primary screen, cell-based, HeLa, luciferase luminescence; HeLa PEG-Prom luciferase reporter, overnight; inhibition, % at 20 µM; actives 1.7% (n = 360,000);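 active = inhibition of at least 50% at 20 µM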
MITF TRPM1 inh – inhibitors of MITF-dependent TRPM1 promoter reporter, primary screen, cell-based, SK-MEL-5, single point, luciferase. SK-MEL-5 TRPM1 promoter luciferase, 24 h. inhibition, % at 12.5 µM. actives 0.83% (n = 330,000). AID 488899, 2010;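 active = mean inhibition across replicates of 60% or more, whatever share of single replicates reaches that level; inconclusive = some that reach 60%, reason not given; inactive = mean inhibition across replicates below 60%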
An asterisk follows results filed as active; ? = inconclusive; . = no result given.

SMILES | PAX8 inh HTS | Shn3 3UTR inh | EWS-Fli block | ABHD5 PLIN5 PPI | Peg3 promoter | MITF TRPM1 inh
CC(C)COCc1ccc(O)c2ncccc12 | 72* | 72 | 20 | 2 | 55* | 63*
CC(=O)Nc1ccc(-c2ccnc3c2CC(C)(C(=O)NCc2ccco2)O3)cc1 (stereo not given) | 40 | 34 | 54* | 5 | 22 | .
C[C@@H]1CCCCO[C@H](CN(C)C(=O)Nc2ccccc2)[C@@H](C)CN([C@H](C)CO)C(=O)c2cc(NS(=O)(=O)c3ccc(F)cc3)ccc2O1 | -40 | . | 3 | . | . | .
C[C@@H]1CN([C@@H](C)CO)C(=O)c2cccc(NC(=O)C3CCOCC3)c2O[C@@H]1CN(C)S(C)(=O)=O | -11 | . | -4 | . | . | .
CC(C)(C)c1ccc(C(=O)NCCOc2ccccc2)cc1 | -7 | 23 | 64* | -2 | -35 | 9
COc1ccc(-c2cc(C(=O)Nc3cccc(S(=O)(=O)NCc4ccco4)c3)c3ccccc3n2)cc1OC | 70* | -4 | 2 | 10 | 47 | 18
CCOC(=O)Cn1c(S(=O)(=O)Cc2ccccc2Cl)nc(-c2ccccc2)c1-c1ccccc1 | . | 88* | -13 | -7 | 32 | -1
CO[C@H]1CN(C)C(=O)c2cc(NC(=O)Nc3ccccc3)ccc2OC[C@H](C)N(C(=O)CC2CC2)C[C@@H]1C | 5 | . | 6 | . | . | .
N/C(Cc1ccc(Cl)cc1)=N\OC(=O)c1cccc2ccccc12 | . | 9 | . | -10 | 111* | 1
C[C@H]1CCCCO[C@H](CN(C)C(=O)NC2CCCCC2)[C@@H](C)CN([C@@H](C)CO)C(=O)c2cc(NC(=O)Nc3ccc(C(F)(F)F)cc3)ccc2O1 | 87* | . | 3 | . | . | .
CC1(C)CC(N2CCCC2)=CC(=[N+]2CCCCC2)C1 | 38 | 64 | 12 | 4 | 23 | 33
CC1=CC(=C2C(=O)c3ccccc3C2=O)C=C(C)O1 | -15 | -44 | . | -2 | -172 | -26
CCc1ccc(C2=NN(CCC(=O)NC(C)c3ccc4c(c3)OCCO4)C(=O)CC2)cc1 (stereo not given) | 14 | 9 | 3 | 3 | 1 | 6
C[C@@H]1CCCCO[C@H](CN(C)Cc2ccc(C(F)(F)F)cc2)[C@H](C)CN([C@@H](C)CO)C(=O)c2cc(NC(=O)c3ccccc3)ccc2O1 | 85* | . | 64* | . | . | .
N#C/C(=C\C=C\c1ccccc1[N+](=O)[O-])C(=O)NC1CCCCC1 | . | 3 | . | 5 | 107* | 72*
CCc1nc2ccccc2c(C(=O)OCC(=O)Nc2cccc(S(=O)(=O)N3CCOCC3)c2)c1C | . | 78 | . | 1 | 77* | 37
C[C@@H]1CN([C@H](C)CO)C(=O)c2cc(NC(=O)Nc3ccc(C(F)(F)F)cc3)ccc2O[C@@H]1CN(C)S(=O)(=O)c1ccc(F)cc1 | 9 | . | -3 | . | . | .
CCn1c([N+](=O)[O-])nc2c1c(=O)[nH]c(=O)n2C | 69* | 49 | 9 | 7 | -12 | 26
Cc1ccccc1N1Cc2ccccc2C1=O | 5 | -35 | -4 | -6 | 2 | .
Cc1ccc(-c2csc3ncnc(Sc4nnc(CN5CCCCCC5=O)o4)c23)cc1 | 111* | 7 | . | 12 | 106* | 85*
CC(C)C(=O)Nc1cc(S(=O)(=O)N2CCOCC2)ccc1N1CCCCC1 | -7 | -8 | 13 | -7 | -4 | -6
O=C(O)C[C@H]1C=C[C@@H](NC(=O)CCN2CCCCC2)[C@H](CO)O1 | -10 | . | . | . | . | .
COc1ccc(NC(=O)Nc2ccc3c(c2)C(=O)N([C@H](C)CO)C[C@@H](C)[C@H](CN(C)Cc2ccc(C(F)(F)F)cc2)OCCCC[C@H](C)O3)cc1 | 81* | . | 61* | . | . | .
Cc1ccc(S(=O)(=O)N[C@@H]2C=C[C@H](CC(=O)NCCN3CCCCC3)O[C@H]2CO)cc1 | -8 | . | -3 | . | . | .
O=C(Cn1c(=O)n(Cc2ccco2)c(=O)c2c3c(sc21)CCCCC3)Nc1ccccc1 | . | -21 | . | 66* | 17 | -6
SMILES | PAX8 inh HTS | Shn3 3UTR inh | EWS-Fli block | ABHD5 PLIN5 PPI | Peg3 promoter | MITF TRPM1 inh
COc1ccc(NC(=O)N2CCCCN3[C@H](C2)[C@H](c2ccc(C#Cc4ccccc4)cc2)[C@@H]3CO)cc1 | 17 | . | 3 | . | . | .
COc1ccccc1-c1cc(C(=O)N/N=C/c2sccc2C)c2ccccc2n1 | . | 27 | . | 0 | 23 | 11
Cc1ccc(S(=O)(=O)N(C)C[C@@H]2OCCCC[C@H](C)Oc3ccc(NS(=O)(=O)c4ccccc4)cc3C(=O)N([C@H](C)CO)C[C@@H]2C)cc1 | 64* | . | 2 | . | . | .
O=C(c1cc(-c2ccco2)on1)N1CCN(C(c2ccccc2)c2ccccc2)CC1 | . | 24 | . | -6 | 15 | 75*
CC(=O)Nc1ccc2c(c1)C(=O)N(C)[C@@H]1CC[C@@H](CC(=O)NC3CCCCC3)O[C@@H]1CO2 | -3 | . | 4 | . | . | .
O=C(NNC(=S)NC1CCCCC1)c1sc2ccccc2c1Cl | -25 | -11 | -11 | -15 | -140 | 3
Cc1noc(C)c1NC(=O)N(C)C[C@@H]1Oc2ncc(C3=CCCCC3)cc2C(=O)N([C@@H](C)CO)C[C@@H]1C | -13 | . | -5 | . | . | .
CCN(CC(=O)Nc1c(F)cccc1F)C(=O)c1cc(S(=O)(=O)N(CC)CC)ccc1N1CCCCC1 | 88* | 11 | . | 11 | 40 | 23
Cc1ccc(S(=O)(=O)Nc2ccc3c(c2)C(=O)N([C@@H](C)CO)C[C@@H](C)[C@@H](CN(C)C(=O)Nc2cccc4ccccc24)OCCCC[C@@H](C)O3)cc1 | 68* | . | 12 | . | . | .
CC(NCCCOc1cccc2ccccc12)c1ccccc1 (stereo not given) | 7 | -29 | 32 | 5 | 94* | 10
COc1ccc(NC(=O)N2CCC3(CC2)CN(CC2CC2)[C@H](CO)c2c3c3ccc(OC)cc3n2C)cc1 | . | . | -2 | . | . | .
CCCCN1C(C)=CC(=C2C(=O)c3ccccc3C2=O)C=C1C | -2 | 15 | -51 | 4 | -41 | 9
Cc1noc(C)c1S(=O)(=O)Nc1ccc2c(c1)C(=O)N([C@@H](C)CO)C[C@@H](C)[C@H](CN(C)Cc1ccc(C(F)(F)F)cc1)OCCCC[C@H](C)O2 | 64* | . | . | . | . | .
Cc1cccc(S(=O)(=O)N2C[C@@H]3N[C@H](C2)C3c2ccc(-c3cccnc3)cc2)c1 (stereo not given in full) | 16 | . | -3 | . | . | .
C[C@H](CO)N1C[C@H](C)[C@H](CN(C)S(=O)(=O)c2ccccc2)Oc2ccc(N(C)C)cc2C1=O | -1 | . | 6 | . | . | .
CCOc1cc(N2CCOCC2)c(OCC)cc1NC(=O)c1ccc(OCc2c(C)noc2C)c(OC)c1 | 7 | 23 | 6 | -4 | 50* | -6
CCCCN=C1NN=C(c2ccc3c(c2)OCCO3)CS1 | -110 | -9 | -16 | -14 | -95 | 16
COC(=O)c1ccc(CSc2n[nH]c(C)n2)o1 | 78* | 6 | 1 | -4 | 4 | 10

Source: PubChem
